# Screening data as filed in PubChem BioAssay.
# BAZ2B inh: inhibitors of human BAZ2B bromodomain. hit rate 4.4% among 360,000. Potency, µM (highest dose often 114 µM), most hits filed as inhibitors. Q9UIF8. AlphaScreen BAZ2B-H3K14Ac peptide displacement; also: nearly all actives have a fitted effect of over 60% in size
#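 AlphaScreen displacement of biotin-H3(5-23)K14Ac peptide (50 nM final) from BAZ2B (50 nM final) in PBS pH 7.4, 0.01% Tween-20; complex preformed 30 min RT, then compounds (top 110 uM) 30 min RT, beads 20 min dark.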
# PLK1 PBD block: PLK1 (human) polo-box domain binding inhibition; Plk1 PBD binding of FITC phosphopeptide, fluorescence polarization; P53350; hit rate 2.8% among 360,000; Potency, µM, actives largely listed as inhibitors; AID 720504; also: series mostly up to about 57 µM; nearly all actives have a fitted effect of over 65% in size
# HP1b chromo inh: HP1-beta chromodomain-methylated histone interaction inhibition; AlphaScreen HP1-beta / biotin-H3K9me3 peptide binding; Potency, µM (doses to about 114 µM), usual class: inhibitors; hit rate 0.56% among 390,000; AID 540317; also: nearly all actives have a fitted effect of over 70% in size
# Target sequence (P83916 whole entry, looked up): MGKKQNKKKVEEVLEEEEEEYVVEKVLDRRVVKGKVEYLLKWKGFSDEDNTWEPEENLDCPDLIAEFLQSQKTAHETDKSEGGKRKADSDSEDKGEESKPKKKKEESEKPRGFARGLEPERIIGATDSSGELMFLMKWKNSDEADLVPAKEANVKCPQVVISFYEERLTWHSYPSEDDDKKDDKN
#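 Compound inhibition of the preformed complex between 50 nM HP1-beta and 50 nM biotinylated H3K9me3 peptide was read by AlphaScreen. Buffer was PBS pH 7.4 with 0.01% Tween-20. Incubations ran 30 min at room temperature, with 10 ug/mL donor/acceptor beads.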
# G9a block: G9a (human) methyltransferase inhibition. Potency, µM (highest dose often 102 µM), actives largely listed as inhibitors. Q96KQ7. hit rate 8.8% among 350,000. G9a H3K9 monomethylation, AlphaScreen, 2 h; also: nearly all actives have a fitted effect of over 75% in size
#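 G9a (20 nM) preincubated 15 min RT with compounds, then 500 nM biotinylated H3K9 peptide and 20 uM SAM added; 2 h RT reaction. Monomethyl-H3K9 product detected by AlphaScreen with anti-H3K9me1 antibody, streptavidin donor and anti-rabbit IgG acceptor beads.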
# PI5P4K alpha inh: blocks human PI5P4K alpha kinase activity | P48426 | PI5P4Kalpha enzyme, ADP-Glo luminescence, 60 min; hits give low values | max response, % | hit rate 1.2% among 330,000 | AID 652105; active = max response of -50% or lower; inconclusive = between -30% and -50%; inactive = -30% or higher; also: value at the top dose of about 77 µM
# Target sequence (P48426 whole entry, looked up): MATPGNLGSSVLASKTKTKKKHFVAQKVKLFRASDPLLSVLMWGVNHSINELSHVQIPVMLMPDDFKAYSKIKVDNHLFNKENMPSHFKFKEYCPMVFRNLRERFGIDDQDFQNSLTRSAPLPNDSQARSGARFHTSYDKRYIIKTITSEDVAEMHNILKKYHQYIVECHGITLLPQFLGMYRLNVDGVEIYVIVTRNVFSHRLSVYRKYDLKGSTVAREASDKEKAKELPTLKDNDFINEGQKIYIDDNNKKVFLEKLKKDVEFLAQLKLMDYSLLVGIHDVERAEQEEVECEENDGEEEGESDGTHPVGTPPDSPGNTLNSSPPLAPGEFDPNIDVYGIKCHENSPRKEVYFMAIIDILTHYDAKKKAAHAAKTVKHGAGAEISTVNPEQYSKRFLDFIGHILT
#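 Enzyme plus substrate dispensed, test compounds pinned in, then ATP (5 microM final) added. After 60 min at RT, ADP-Glo reagent 1 for 45 min and reagent 2 for 30 min preceded luminescence imaging.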
# JMJD2A Tudor: blocks the human JMJD2A Tudor domain | AID 504339 | hit rate 4.4% among 390,000 | AlphaScreen JMJD2A-Tudor / H3K4me3 peptide binding | Potency, µM (series often up to 114 µM), hits mostly inhibitors | O75164; also: nearly all actives have a fitted effect of over 50% in size
# Numbers stand for hits; - = inactive; ? = inconclusive; . = no result given; [ ] = dose if it differs, or a comment. This is a sample that favours compounds with a hit; in the whole collection about 12% have one here. Unless noted, calls follow the shape of the dose curve; as a rule, active = well fitted curve in the direction sought with a large enough effect; inconclusive = small, poorly fitted or top-dose-only effect, or another doubt; inactive = no such curve, though single readings can be large; an effect the other way counts as inactive or inconclusive.
SMILES,BAZ2B inh,PLK1 PBD block,HP1b chromo inh,G9a block,PI5P4K alpha inh,JMJD2A Tudor
CCCNC(=O)c1ccc(-c2nc3ccccc3s2)s1,4.47µM,-,-,-,-,-
CC[C@H](NC(C)C)[C@H](O)c1ccc(O)c(O)c1,.,.,.,-[12.7 µM],.,.
N#C/C(=N\Nc1ccc([N+](=O)[O-])cc1)C(N)=S,14.1µM,-,35.5µM,.,?,28.2µM
COC(=O)c1ccc(CSc2nc3ccccc3c(=O)n2Cc2ccco2)o1,-,-,-,39.8µM,.,-
CC(=O)NC(C(=O)N1CCC(c2nc3ccccc3s2)CC1)C(C)C (stereo not drawn),-,-,-,-,-,-
O=C(COC(=O)COc1ccccc1F)NCc1ccco1,.,-,-,.,-,-
N=c1ccn2c(n1)OC1C(O)[C@@H](CO)O[C@H]12 (stereo partly drawn),.,.,-,.,.,-
COc1ccc(NC(=S)N2CCc3ccccc32)cc1OC,?,-,-,50µM,-,-
COc1cc(SC)ccc1C(=O)N1CCC(Cc2ccccc2)CC1,.,.,.,10µM,.,.
CC(NCC(O)COCc1ccc(Cl)cc1)c1ccccc1 (stereo not drawn),-,-,-,-,-,-
O=C(NC(Cc1ccccc1)C(=O)O)/C(=C/c1ccc([N+](=O)[O-])cc1)NC(=O)c1ccc(Br)o1 (stereo not drawn),-,-,-,-,-,-
N#Cc1c2nc3ccccc3nc2n2cc(NC(=O)c3ccc(F)cc3)ccc12,?,-,-,3.2µM,?,18µM
CC1CC1C(=O)OCC(=O)Nc1ccc(N=Nc2ccccc2)cc1 (stereo not drawn),28µM,-,?,35µM,-,-
Cc1ccnc(SCc2ccc(C(=O)O)cc2)n1,-,12µM,-,.,?,?
O=C1c2ccccc2C(=O)N1CCCc1c[nH]c2ccccc12,?,-,?,50µM,-,?
O=C(Nc1nc(-c2ccccn2)cs1)c1cc(S(=O)(=O)N2CCOCC2)ccc1F,22µM,?,-,?,?,79µM
Cc1cccc(NC2(C(=O)O)CCCC2)c1,.,-,-,.,-,35µM
O=S(=O)(Cc1ccccc1)N=Nc1c(O)[nH]c2ccc(Br)cc12,-,?,?,3.5µM,-,22µM
Cc1ccc(NC(=O)Cc2nnc(SCC(=O)NC3=NCCS3)n2C)cc1,?,-,-,?,-,-
CC(C)c1cc(CN2CCN(CCC#N)CC2)cc(C(C)C)c1O,-,-,-,?,-,-
COc1cc(/C=N/NC(=O)C(Cc2c[nH]c3ccccc23)NC(=O)OCC(C)C)cc([N+](=O)[O-])c1O (stereo not drawn),50µM,-,-,?,-,?
O=C(NN=C1c2ccccc2-c2ccccc21)c1ccccn1,50µM,-,-,-,.,?
CCOC(=O)N1CCC2(CC1)C(C#N)=C(N)Oc1c2c(C)nn1-c1cccc(Cl)c1,50µM,?,-,?,.,?
CN(c1ccccc1)S(=O)(=O)c1cccc(NC(=O)CSc2nccc(=O)[nH]2)c1,.,-,-,.,-,-
CCOC(=O)c1c(-c2ccc(C)o2)csc1NC(=O)CSc1ncn[nH]1,?,-,-,?,.,?
SMILES,BAZ2B inh,PLK1 PBD block,HP1b chromo inh,G9a block,PI5P4K alpha inh,JMJD2A Tudor
Nc1c(C=C2C=CC(=O)C=C2)c(=O)nc2sc(CC(=O)N3CCOCC3)nn12,?,-,-,.,-,-
CCC(CO)NCC(O)COCc1ccc2c(c1)OCO2 (stereo not drawn),79.4µM,-,-,?,-,50.1µM
CS(=O)(=O)N1CCc2cc(C(=O)Nc3cccc(F)c3)ccc21,-,.,-,-,.,-
COC(=O)C(NNc1ccccc1C)(NC(=O)c1ccc(F)cc1)C(F)(F)F (stereo not drawn),-,27µM,?,3.2µM,-,?
CCOC(=O)c1c(-c2ccccc2)csc1NC(=O)CCN1CCOCC1,50µM,-,?,?,-,2µM
Cc1ccc(N=Cc2c(O)c3ccccc3oc2=O)c(C)c1,-,-,-,-,-,-
Cc1nc2scc(-c3cccs3)c2c(=O)n1CC(=O)O,-,-,-,-,-,-
c1csc(CNc2nc(-c3ccc4c(c3)OCO4)nc3ccccc23)c1,.,.,.,-[0.501 µM],.,.
CCCCn1c(N)c(N(CCOC)C(=O)C2CC(=O)N(Cc3ccc(C)cc3)C2)c(=O)[nH]c1=O (stereo not drawn),-,-,-,50µM,-,-
COc1ccccc1NC(=O)C1CCN(S(=O)(=O)c2ccc3[nH]c4c(c3c2)CCCCC4)CC1,-,.,-,3.5µM,.,-
CCOc1ccc(C(=O)c2cn(Cc3ccc(Cl)cc3)c3cc(OC)c(OC)cc3c2=O)cc1,-,.,-,-,.,-
CCN(CC)C(=O)C[n+]1ccc(C(N)=O)cc1,-,27µM,-,-,-,-
O=C(COc1ccccc1)Nc1ccc(N2CCCCC2)cc1,-,-,-,?,-,?
Cc1ccc(NNC(=O)C(O)(c2cccc(C(F)(F)F)c2)c2cccc(C(F)(F)F)c2)cc1,-,-,-,32µM,-,-
Cn1c(=O)c(-c2cccc(C#N)c2)nc2cnc(Oc3ccccc3)nc21,.,.,.,-[0.501 µM],.,.
COC(=O)CC1C(=O)NCCN1C(=O)CSc1nc2ccccc2s1 (stereo not drawn),.,13µM,-,7.1µM,-,-
Cc1nn(CCC(=O)NNC(=S)Nc2ccccc2)c(C)c1Br,-,-,-,13µM,-,-
CN(C(=O)COC(=O)Cc1ccc(Br)cc1)c1c(N)n(Cc2ccccc2)c(=O)[nH]c1=O,.,-,.,.,-,.
O=C(COC(=O)CCc1c[nH]c2ccccc12)Nc1ccccc1C(F)(F)F,-,-,-,-[12.7 µM],-,-
Cc1ccccc1NC(=O)CSc1nnc(-c2ccco2)n1N,-,19µM,?,7.9µM,-,-
Cc1ccc(C)n1-c1ccc(C(=O)N/N=C/c2ccncc2)cc1,.,?,?,-,-,79µM
CCN1CCN(c2ccc(S(=O)(=O)N3CCCCC3)cc2NC(=O)COc2cc(C)ccc2Cl)CC1,79µM,-,-,10µM,-,?
Cc1cccc(CCNC(=O)C2CCN(c3ncnc4c3nc3n4CCCCC3)CC2)c1,-,.,-,-,.,-
